According to PubChem BioAssay (Tox21):
Inconclusive results are not listed. A number with no mark means an inactive call. Calls follow the shape of the full dose curve.

Test: qHTS assay to identify small molecule agonists of the progesterone receptor (PR) signaling pathway - cell viability counter screen (AID 1346799); also: nearly all actives have a fitted effect of over 45% in size
Details: PR-UAS-bla HEK293T viability, CellTiter-Glo luminescence, 16 h; series mostly up to 92.4 µM; activity change, negative = cytotoxicity: at the top concentration
Text: National Center for Advancing Translational Sciences [NCATS]
NIH Chemical Genomics Center [NCGC]
U.S. Environmental Protection Agency [EPA]
National Institutes of Environmental Health Sciences [NIEHS]
National Toxicology Program [NTP]
U.S. Food and Drug Administration [FDA]
Progesterone receptor (PR), a nuclear hormone receptor, plays an important role in development, metabolic homeostasis and reproduction. It is activated by the steroid hormone progesterone. Endocrine disrupting chemicals (EDCs) and their interactions with steroid hormone receptors like PR causes disruption of normal endocrine function. To identify the compounds that stimulate PR signaling, a PR-UAS-bla GripTite cell line i.e. PR-UAS-bla HEK293T (Invitrogen, Carlsbad, CA, USA) containing a beta-lactamase reporter gene under the control of an UAS response element was used to screen Tox21 10K compound library. The cytotoxicity of the Tox21 compound library against the PR-bla cell line was tested in parallel by measuring the cell viability using CellTiter-Glo assay in the same wells.
Tox21 Assay Protocol Summary:
PR-UAS-bla HEK293T cells were dispensed at 3,000 cells/5 uL of assay medium containing 2% charcoal stripped FBS per well into black wall/clear-bottom 1536-well plates using a Multidrop Combi (ThermoFisher Scientific, Waltham, MA) dispenser. After the assay plates were incubated at a 37C and 5% CO2 for 6 hr, 23 nL of compounds dissolved in DMSO, positive controls or DMSO only was transferred to the assay plate by a Pintool station (Kalypsys, San Diego, CA). The plates were incubated at 37C and 5% CO2 for 16 hr. Then 1 uL of LiveBLAzer B/G FRET substrate was added using a Flying Reagent Dispenser (FRD, Aurora Discovery, San Diego, CA), the plates were incubated at room temperature for 2 hours, and fluorescence intensity was measured by an Envision plate reader (PerkinElmer, Shelton, CT). For cell viability readout that measures cytotoxicity, 4 uL/well of CellTiter-Glo reagent was added into the assay plates using a FRD. After 30 min incubation at room temperature, the luminescence intensity in the plates was measured using a ViewLux (PerkinElmer) plate reader.
% is scaled to controls: 0 for no effect and ±100 for the full control effect.

Row | Compound | activity change, negative = cytotoxicity
1 | CC(C[N+](C)(C)C)OC(N)=O (stereo not given) | -6.06% [at 42.5 µM]
2 | Cc1cccn2c(=O)c(-c3nnn[nH]3)cnc12 | 11.1% [at 19 µM]
3 | CCCN(CCC)CCc1cccc2c1CC(=O)N2 | -5% [at 42.5 µM]
4 | NS(=O)(=O)c1ccccc1Cl | 0.601%
5 | O=c1cc(CO)occ1O | 0% [at 42.5 µM]
6 | COc1ccc2c(c1)c(CC(=O)OCC(=O)O)c(C)n2C(=O)c1ccc(Cl)cc1 | -7.31% [at 42.5 µM]
7 | O=C(O)Cc1ccc(CCNS(=O)(=O)c2ccc(Cl)cc2)cc1 | -3.6% [at 42.5 µM]
8 | CC(C(=O)O)c1ccc(CC2CCCC2=O)cc1 (stereo not given) | -17.4% [at 42.5 µM]
9 | COc1cc(C(=O)N2CCCCCCC2)cc(OC)c1OC | 0.0213% [at 42.5 µM]
10 | CC(=O)CC(C)(C)C1CCCCC1 | 4.4%
11 | N#Cc1ccc(C2CCCc3cncn32)cc1 (stereo not given) | -11.1% [at 42.5 µM]
12 | CC(=O)OCC(=O)[C@@]1(O)CCC2C3CCC4=CC(=O)CC[C@]4(C)C3[C@@H](O)C[C@@]21C (stereo not given in full) | 3.83% [at 42.5 µM]
13 | CCN1CCC[C@H]1CNC(=O)c1cc(S(N)(=O)=O)ccc1OC | -2.82% [at 42.5 µM]
14 | CCN(CC)CCOCCOC(=O)C1(c2ccccc2)CCCC1 | -38.4% [at 42.5 µM]
15 | C=C(C)CS(=O)(=O)O | -5%
16 | O=C1CCCC(=O)C1 | -4.79%
17 | Cc1cnc(NS(=O)(=O)c2ccc(N)cc2)nc1 | 0% [at 42.5 µM]
18 | Cn1c(N)c(N=O)c(=O)n(C)c1=O | -8.95%
19 | CCCCNC(=O)NCCCC | 1.27%
20 | Cn1cc(S(C)=O)c(=O)c2ccc(F)cc21 (stereo not given) | -1.78% [at 42.5 µM]

Row | Compound | activity change, negative = cytotoxicity
21 | O=C1NC(=O)[C@@]2(CCOc3ccc(F)cc32)N1 | 11.3% [at 42.5 µM]
22 | Brc1c(NC2=NCCN2)ccc2nccnc12 | 2.12% [at 42.5 µM]
23 | FC1(F)C(F)(F)C(F)(F)C2(F)C(F)(F)C(F)(F)C(F)(F)C(F)(F)C2(F)C1(F)F (stereo not given) | -5.32% [at 42.5 µM]
24 | O=C(O)CCCc1ccccc1 | -3.78% [at 42.5 µM]
25 | NS(=O)(=O)c1cc(C(=O)NN2C[C@H]3[C@H]4CCC(C4)[C@H]3C2)ccc1Cl | -12% [at 42.5 µM]
26 | c1ccc(CC2=NCCN2)cc1 | 1.08% [at 42.5 µM]
27 | Cc1sccc1Br | 8.92% [at 42.5 µM]
28 | CCCCC(CC)COC(=O)c1ccccc1O (stereo not given) | -4.45% [at 42.5 µM]
29 | CC(C)=CCCC(C)CC(=O)O (stereo not given) | -0.816%
30 | CCCCCSCCCCC | -11.7%
31 | CCS(=O)(=O)c1ccc(OC)c(C(=O)OC)c1 | 1.01% [at 42.5 µM]
32 | C1OCOCO1 | -4.99%
33 | COC(=O)[C@@H](N)Cc1ccc(O)c(O)c1 | 18.7% [at 42.5 µM]
34 | CC(C)(O)C(=O)c1ccccc1 | 4.53%
35 | CN1CC(=O)NC1=N | -25.9% [at 42.5 µM]
36 | N=C(N)c1ccc(OCCCOc2ccc(C(=N)N)cc2)cc1 | 0.0253% [at 42.5 µM]
37 | O=C(O)COc1nn(Cc2ccccc2)c2ccccc12 | -17% [at 42.5 µM]
38 | CC(C)(C)NCCNC(C)(C)C | -5.51%
39 | CCN(Cc1ccncc1)C(=O)C(CO)c1ccccc1 (stereo not given) | 8.77% [at 42.5 µM]
40 | CCSC(=O)N(CC(C)C)CC(C)C | 5.91%
